HT1080NT lethal = kills 2HG-producing HT-1080-NT fibrosarcoma cells; HT-1080-NT fibrosarcoma viability, CellTiter-Glo ATP luminescence, 48 h; Potency, µM (series often up to 46.1 µM), without a hit: top-dose activity, negative = less viability, hits mostly cytotoxic; 360,000 compounds, 1.6% hits;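 note: NT is the 2HG producing partner of a matched IDH1 knockdown line; 0% = DMSO-treated cells and -100% = media-only wells without cells; nearly all actives have a fitted effect of over 55% in size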
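Viability of the 2HG-overproducing fibrosarcoma line after 48 hours of compound exposure at 37 degrees C was determined by luminescence with CellTiter-Glo, and concentration-effect curves were then fitted and categorized.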
ATXN viability = cell viability loss in ATXN counter-screen. S2 cells (HEK-293 line with an ATXN2-luciferase reporter) viability, CellTiter-Fluor protease fluorescence, 24 h. 400,000 compounds, 0.49% hits. Potency, µM (top dose mostly 56.7 µM), usual class: cytotoxic. AID 651635; note: nearly all actives have a fitted effect of over 40% in size
HT1080 IDH1KD tx = toxicity to HT-1080 IDH1 knockdown cells (counter line) | 360,000 compounds, 2% hits | Potency, µM (top dose mostly 46.1 µM), for inactives: top-dose activity, negative = toxicity, usual class: cytotoxic | HT-1080 IDH1 knockdown viability, ATP luminescence, 48 h;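 note: 0% = DMSO wells and -100% = cell-free medium wells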
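After a 2 h attachment period, IDH1KD HT-1080 cells took pin-transferred compound for 48 h at 37 °C; ATP-based luminescence after 10 min room-temperature reagent incubation reported viability.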
KB-3-1 tox = kills parental KB-3-1 adenocarcinoma cells. KB-3-1 viability, CellTiter-Glo ATP luminescence, 72 h. Potency, µM (highest dose often 46.1 µM), actives largely listed as cytotoxic. 400,000 compounds, 1.4% hits; note: % is set by controls: 0 for no effect and ±100 for the full control effect; nearly all actives have a fitted effect of over 60% in size
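Cytotoxicity measured as CellTiter-Glo luminescence after 72 h at 37 C. Compound titrations were pinned onto drug-naive KB-3-1 parental adenocarcinoma cells grown in DMEM with 10% FBS, and normalized data fitted to concentration-response curves.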
ATXN2 expr inh = reduces ATXN2 reporter expression in HEK-293 cells | Potency, µM (titrated, usually from 57 µM), for inactives: at the highest dose activity change, negative = inhibition, usual class: inhibitors | 360,000 compounds, 0.72% hits | HEK-293 ATXN2-luciferase reporter, luminescence, 24 h; note: % is set by controls: 0 for no effect and ±100 for the full control effect; nearly all actives have a fitted effect of over 55% in size
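qHTS (up to 57 uM final) was run with 24 h compound exposure of reporter cells at 37 °C. Each well was multiplexed: SteadyGlo luminescence measured ATXN2-luciferase expression after a fluorogenic Gly-Phe-AFC viability readout (25 uM final).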
KB-V1 cytotox = kills drug-selected multidrug resistant KB-V1 cells; AID 1347076; Potency, µM (highest dose often 46.1 µM), most hits filed as cytotoxic; 400,000 compounds, 3.4% hits; KB-V1 MDR cells viability, CellTiter-Glo, 72 h; note: % is set by controls: 0 for no effect and ±100 for the full control effect; nearly all actives have a fitted effect of over 60% in size
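KB-V1 MDR subline cells in DMEM (phenol-red free, 10% FBS) exposed to compounds in qHTS concentration series for 72 h at 37 degrees C. Viability read by CellTiter-Glo luminescence; concentration-effect curves fitted after normalization and correction.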
Active calls of the source: *; i = inactive; u = inconclusive; x = no result shown; ! = not confirmed by another sample; [ ] = another dose, or the depositor's remark. Hits are enriched below; roughly 6.2% of the tested compounds scored in any of these assays. Calls come from the whole dose curve; as a rule, active = well fitted curve in the direction sought with a large enough effect; inconclusive = small, poorly fitted or top-dose-only effect, or another doubt; inactive = no such curve, though single readings can be large; an effect the other way counts as inactive or inconclusive. Potency is the fitted concentration of half-maximal effect.

SMILES	HT1080NT lethal	ATXN viability	HT1080 IDH1KD tx	KB-3-1 tox	ATXN2 expr inh	KB-V1 cytotox
N=C1C=CC(=C(c2ccc(N)cc2)c2ccc(N)cc2)C=C1	23µM*	x	7.3µM*	3.7µM*	u	i
CCOc1nc2c(c(=O)n(C)c(=O)n2C)n1Cc1ccccc1Cl	2%	u	-4%	u	-24%	4.1µM*
Cc1ccccc1-c1nnc2c3ccccc3c(C)nn12	9%	i	6%	u	3%	7.3µM*
Cc1ccc(-c2csc(NC(=O)CSc3nc4ccccc4c(=O)n3CCCN(C)C)n2)cc1	u	u	23µM*	u	u	u
Cc1ccc(OCc2nc3ccccc3n2C(C)C(=O)Nc2c(C)cccc2C)cc1 (centres undefined)	u	x	u	i	x	u
O=C(c1ccc(Cl)cc1)c1oc2ccccc2c1CS(=O)c1ccccc1 (centres undefined)	9%	i	-9%	i	u	5.2µM*
CCOc1ccc2nc(N/C(N)=N/C(=S)Nc3ccc(OC)cc3)nc(C)c2c1	-3%	u	-5%	i	u	i
CCc1nn(CC(=O)NCCc2ccc(OC)c(OC)c2)c(=O)c2cc3occc3n12	x	i	x	i	-3%	i
COc1ccc([N+](=O)[O-])cc1NC(=O)C(C)OC(=O)Cc1ccc(OC)c(OC)c1 (centres undefined)	0%	u	-11%	i	-7%	15µM*
c1ccc(CNc2ncnc3sc4c(c23)CCCC4)nc1	-4%	x	-4%	i	-13%	8.2µM*
Clc1ccc(OCCCNCc2ccccc2)c(Br)c1	u	x	u	i	u	21µM*
CCOc1ccc(C(=O)Nc2ccccc2N2CCCC2)cc1	-3%	i	-12%	23µM*	14%	u
Cc1c(CNC2CCCCCC2)c(C(=O)O)c(C)n1Cc1ccc(F)cc1Cl	x	i	x	i	1%	i
O=C(Nc1ccc(S(=O)(=O)N(Cc2ccccc2)c2ccccc2)cc1)c1ccc(F)cc1	x	i	x	u	-20%	u
Cc1nn(-c2ccccc2)c(C)c1/C=N/NC(=O)c1cc(-c2cccs2)[nH]n1	u	u	u	0.52µM*	-8%	u
Cc1nc(C(=O)Nc2cc(Cl)ccc2Cl)nn1-c1cc(OC(C)C)c(Cl)cc1Cl	u	i	1%	i	1%	15µM*
O=S(=O)(Nc1nc2ccccc2nc1N1CCc2ccccc2C1)c1ccc(Br)cc1	-20%	i	u	u	17%	i
Cc1ccc(CN2CCc3c(OCc4ccc(F)cc4)cccc3C2=O)cc1	-21%	i	-18%	u	-33%	5.8µM*
COc1ccc(NC(=O)C(NC(=O)c2ccccc2)C(C)C)cc1 (centres undefined)	0%	i	u	i	1%	21µM*
CCCN1CNc2c(c(=O)[nH]c(=S)n2CCC(C)(C)C)C1	-10%	x	-15%	x	x	x
COc1cccc(/C=N/Nc2nnc3c(n2)[nH]c2ccccc23)c1OC	0%	i	5%	u	15%	i
CCOC(=O)c1ccc(S(=O)(=O)Nc2ccccc2-c2nnn(CC)n2)cc1	5%	i	4%	i	-9%	16µM*
Cc1ccc(Nc2nnc(SCC(=O)Nc3cccnc3Cl)s2)cc1C	-12%	i	u	i	12%	5.2µM*
CC1=C(C(=O)OCc2ccc3c(c2)OCO3)C(c2ccccc2)NC(=O)N1 (centres undefined)	u	i	u	23µM*	u	12µM*
CCOC(=O)c1cc(-c2ccc(F)cc2)n(CCC(=O)Nc2nc3cc(C)c(C)cc3s2)c1C	x	x	x	i	x	i
SMILES	HT1080NT lethal	ATXN viability	HT1080 IDH1KD tx	KB-3-1 tox	ATXN2 expr inh	KB-V1 cytotox
O=C(CCC1CCCCC1)Nc1ccccc1-c1ccccc1	3%	i	2%	i	0%	u
Nc1nn(-c2ccccc2)c(N)c1N=Nc1ccccc1F	8.2µM*	u	5.8µM*	u	51%	4.6µM*
O=C(Cc1ccc(F)cc1)N1CCC(c2nc3c(nnn3Cc3ccc(Cl)cc3)c(=O)[nH]2)CC1	x	i	x	i	-29%	i
CCOc1ccccc1/C=C/c1onc(C)c1S(=O)(=O)N1CCC(C(=O)N2CCCCC2)CC1	x	x	x	i	x	i
NC(=O)c1cc([N+](=O)[O-])ccc1NCc1ccc(N)cc1	0%	i	3%	i	3.5µM*	i
O=C(CCS(=O)(=O)c1ccccc1)Nc1nc(-c2ccc(F)cc2)cs1	u	i	21µM*	i	-7%	i
CCOC(=O)C1CCCN(C(=S)NC(=O)/C=C/c2ccc(F)cc2)C1 (centres undefined)	-3%	i	0%	i	x	i
CC1(C)CC(=O)C2=C(C1)c1c(ccc3ccccc13)NC2c1ccc(C(=O)O)cc1 (centres undefined)	-4%	x	-18%	i	39%	i
CN(C)c1ccc2nc3c(=O)[nH]c(=O)nc-3n(CC(O)C(O)C(O)CO)c2c1 (centres undefined)	-12%	13µM*	-8%	i	x	i
COc1ccc(Cn2c(=O)[nH]c3cc(C(=O)NC4CCN(Cc5ccccc5)CC4)ccc32)cc1	-17%	u	-26%	i	u	i
CCn1c(SCC(=O)N2CCN(c3ccccc3)CC2)nc2c([nH]c3ccccc32)c1=O	-1%	i	11%	u	-11%	i
CCc1noc(C)c1C(=O)Nc1nc2ccc(S(C)(=O)=O)cc2s1	-5%	i	1%	i	9%	i
CC(C)S(=O)(=O)c1csc(NC(=O)Nc2cccc([N+](=O)[O-])c2)c1Cl	-4%	u	16%	23µM*	x	u
Cc1ccc(C)c(Cn2nnc3c(=O)[nH]c(C(=O)NCc4ccco4)nc32)c1	14%	i	-21%	i	-6%	u
O=C(CCSCCC(=O)NN=Cc1ccccc1O)NN=Cc1ccccc1O	4%	u	-25%	x	u	x
CCN1C(=O)c2ccccc2S(=O)c2ccc(C(=O)N3CCN(c4ccccc4OC)CC3)cc21 (centres undefined)	x	i	x	i	-5%	i
CC(C)c1ccc(Nc2c(-c3ccsc3)nc3ccc(Cl)cn23)cc1	x	i	x	i	2%	i
CCOC(=O)C1=C(COC(=O)/C=C/c2ccc(F)cc2)NC(=O)NC1C (centres undefined)	3%	i	1%	i	x	i

Screening results (PubChem)
